# Results reported in PubChem BioAssay (EPA / NIEHS).
# Several values for one entry are separate records, joined by “and”; a condition that tells them apart may be missing. Equal entries are not always repeated. Inconclusive results are not listed. A structure can be active in one record and inactive in another. Activity calls are given as the source filed them. The calls were made as follows: active = hit-call score of the fitted dose curve at least 0.9, where 1 is the maximum; inconclusive = response in the unintended direction; inactive = score below 0.9.
# Tested on: frog Estrogen Receptor (ER), gene 398734
# Experiment: ATG_frER1_XSP2: Attagene TRANS-FACTORIAL Multi-Species (XSP2) HepG2 Assay for frog Estrogen Receptor (ER) (AID 2283821);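 also: hits raise reporter mRNA above DMSO baseline so potency means agonist or activator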
# Method: ATG_XSP2_multi-species_TRANS is a cell-based, multiplexed assay created by modifying the existing Attagene TRANS-FACTORIAL system to include a panel of nuclear receptors from some or all the following species: human (Homo sapiens), mouse (Mus musculus), frog (Xenopus laevis), zebrafish (Danio rerio), chicken (Gallus gallus), and turtle (Chrysemys picta). The ECOTOX-FACTORIAL format uses HepG2, a human liver cell line, with measurements taken at 24 hours after chemical dosing in a 24-well plate. Xsp2 included 3 nM 6-alpha-fluorotestosterone and 1.5 nM norgestrel to stimulate the androgen receptor.ATG_frER1_XSP2 is one of 29 assay components measured or calculated from the ATG_XSP2_multi-species_TRANS assay. It is designed to make measurements of mRNA induction, a form of inducible reporter, as detected with fluorescence intensity signals by Reverse transcription polymerase chain reaction (RT-PCR) and Capillary electrophoresis technology.The assay endpoint ATG_frER1_XSP2 was analyzed in the positive analysis fitting direction relative to DMSO as the negative control and baseline of activity. Using a type of inducible reporter, measures of mRNA for gain-of-signal activity can be used to understand the reporter gene at the transcription factor-level as they relate to the gene ER. Furthermore, this assay endpoint can be referred to as a primary readout, because this assay has produced multiple assay endpoints where this one serves a reporter gene function. To generalize the intended target to other relatable targets, this assay endpoint is annotated to the nuclear receptor intended target family, where the subfamily is steroidal.
# Human liver HepG2 cells are transiently transfected with multiple reporter transcription units (MRTUs) in 6-well plates using FuGene 6 reagent (Roche; 3 ml FuGene/1 mg DNA). The MRTU constructs are regulated by a cis-regulating element (promoter). […] A major difference between the CIS and TRANS system is that in CIS activities of endogenous TFs are measured, whereas the TRANS assay evaluates changes in activities of exogenous, chimeric NR-Gal4 proteins. […] At the end of 24 hour incubation, total RNA was isolated using TriZol reagent (Invitrogen). The isolated RNA is then reverse-transcribed using oligo(dT) primer and Mo-MLV reverse transcriptase (Invitrogen) with DNAse I (Ambion) treatment for 30 min. The one-tenth of the produced cDNA was amplified by PCR using Taq DNA polymerase (Invitrogen) and two reporter sequence-specific primers. The PCR products were fluorescently labeled by primer extension with 6-arboxyfluorescein (6-FAM) 5'-labeled reporter sequence-specific primer (2 min at 95 C, 20 s at 68 C and 10 min at 72 C) and these products were digested with 5U of HpaI (New England Biolabs) for 2h at 37 C. The fragments were purified using Qiaquick PCR columns (Qiagen), analyzed on an ABI 3130xL genetic analyzer (Applied Biosystems) with peak positions identified by using a set of X-rhodamine (ROX)-labeled MapMarker1000 molecular weight standards (BioVentures). The raw capillary electrophoresis data was processed using Attagraph software (Attagene).
Structure (SMILES),outcome,AC50
CC1(C)CCC(=Cc2ccc(Cl)cc2)C1(O)Cn1cncn1 (stereo unspecified),inactive,–
COP(=S)(OC)SCn1nnc2ccccc2c1=O,–,29.1 µM (active) and 5.67 µM (active)
CC1(C)C(C=C(Cl)Cl)C1C(=O)OC(C#N)c1cccc(Oc2ccccc2)c1 (stereo unspecified),–,21.1 µM (active)
N#Cc1c[nH]cc1-c1cccc2c1OC(F)(F)O2,inactive,4.14 µM (active)
C=C(C)CN(CC)c1c([N+](=O)[O-])cc(C(F)(F)F)cc1[N+](=O)[O-],–,6.84 µM (active) and 32.4 µM (active)
CC(C)NC(=O)N1CC(=O)N(c2cc(Cl)cc(Cl)c2)C1=O,inactive,–
Cc1c(COC(=O)[C@@H]2[C@H](/C=C(\Cl)C(F)(F)F)C2(C)C)cccc1-c1ccccc1,–,49.3 µM (active)
CSC(=O)c1c(C(F)F)nc(C(F)(F)F)c(C(=O)SC)c1CC(C)C,inactive,–
CCN(CC)C(=O)C(C)Oc1cccc2ccccc12 (stereo unspecified),inactive,–
COP(=S)(OC)Oc1ccc([N+](=O)[O-])c(C)c1,–,50.4 µM (active)
